Results from PubChem BioAssay AID602292 (National Center for Advancing Translational Sciences (NCATS), 2012).
Screen size: about 1,300 compounds; about 380 (29%) were called active. Another 37% or so got no clear call; they are omitted. Calls follow the shape of the dose curve; as a rule, active = well fitted inhibition curve with a large enough effect; inconclusive = small, poorly fitted or top-dose-only effect; inactive = flat fitted curve, though single readings scatter. This is one part of the list.

biological target: Thyrotropin receptor (Homo sapiens) (UniProt P16473); assay: qHTS for antagonists of the Thyroid Stimulation Hormone Receptor: Hit Validation in Primary Screen; conditions: TSHR-expressing cells, cAMP antagonist mode; series mostly up to 58 µM; also: nearly all actives have a fitted effect of over 80% in size
In short: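 TSHR-expressing cells were pretreated with compound, then stimulated with TSH at EC80 (4nM final) for 2 hours at 37 deg C. Cellular cAMP measured by competitive HTRF (anti-cAMP cryptate, cAMP-d2) after 30 min at room temperature.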
Potency is read from the fitted curve at half-maximal effect.

Sequence of Thyrotropin receptor (Homo sapiens) (P16473 whole entry, looked up): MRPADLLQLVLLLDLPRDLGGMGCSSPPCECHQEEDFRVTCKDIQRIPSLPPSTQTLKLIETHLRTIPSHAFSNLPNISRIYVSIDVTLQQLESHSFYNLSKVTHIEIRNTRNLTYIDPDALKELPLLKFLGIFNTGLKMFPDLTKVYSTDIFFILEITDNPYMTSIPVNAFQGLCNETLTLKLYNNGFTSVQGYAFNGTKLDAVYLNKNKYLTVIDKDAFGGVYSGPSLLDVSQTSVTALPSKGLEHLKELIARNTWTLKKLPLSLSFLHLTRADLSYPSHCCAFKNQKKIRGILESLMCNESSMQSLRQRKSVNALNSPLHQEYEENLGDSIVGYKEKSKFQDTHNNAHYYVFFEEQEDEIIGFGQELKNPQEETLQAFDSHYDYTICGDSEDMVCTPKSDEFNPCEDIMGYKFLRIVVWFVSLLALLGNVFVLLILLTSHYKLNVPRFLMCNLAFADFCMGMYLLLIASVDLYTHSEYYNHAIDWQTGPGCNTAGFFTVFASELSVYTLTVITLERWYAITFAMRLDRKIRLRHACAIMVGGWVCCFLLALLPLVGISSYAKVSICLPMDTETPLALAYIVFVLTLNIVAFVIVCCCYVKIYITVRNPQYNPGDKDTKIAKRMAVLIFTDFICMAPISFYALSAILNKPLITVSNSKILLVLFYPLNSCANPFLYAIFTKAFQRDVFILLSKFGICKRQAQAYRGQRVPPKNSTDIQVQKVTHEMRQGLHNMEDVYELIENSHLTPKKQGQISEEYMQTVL

Potency, active:
O=[N+]([O-])c1cc(Br)c(O)c(/C=N/Nc2nnnn2-c2cccc3ccccc23)c1 7.57 µM
C=CS(=O)(=O)c1sc(Cl)c(N2CCOCC2)c1[N+](=O)[O-] 26.9 µM
Cc1cc(NC(=O)c2cc(-c3ccco3)on2)nn1Cc1ccc(Cl)cc1 30.1 µM
O=C(Nc1ccc(N2CCN(C(=O)c3ccccc3)CC2)cc1)c1cc2ccccc2o1 23.9 µM
Cc1ccc(OC(F)F)c(NC(=O)Nc2cccc(C(F)(F)F)c2)c1 26.9 µM
N#Cc1c(C(F)(F)F)cc(-c2ccc(Cl)cc2)[nH]c1=O 10.7 µM
O=C(NCCc1ccc(Cl)cc1Cl)c1cc([N+](=O)[O-])c[nH]c1=O 16.9 µM
CCCCN1C(=O)c2ccc(C(=O)Nc3ccc(C)c(S(=O)(=O)N(C)C)c3)cc2C1=O 23.9 µM
Cc1ccc(S(=O)(=O)Nc2ccc(N=Nc3ccc(O)cc3)cc2)cc1 30.1 µM
Cc1ccc(O)c(N=Cc2cc(Cc3ccccc3)cc([N+](=O)[O-])c2O)c1 16.9 µM
CCCCOCCCNc1ncnc2c1[nH]c1ccccc12 30.1 µM
COc1ccc(S(=O)(=O)Nc2ccccc2C(=O)Nc2nc(-c3ccc(F)cc3)cs2)cc1OC 3.38 µM
O=C(Nc1ccc(S(=O)(=O)N2CCCCC2)cc1)c1ccc(CN2CCOCC2)cc1 23.9 µM

Potency, inactive:
Cc1ccc(S(=O)(=O)N(CC(=O)NCc2ccccn2)c2ccc(Cl)cc2)cc1
CN(C)c1ccc(NC(=O)C2C3C=CC(C3)C2C(=O)O)cc1 (centres undefined)
Cc1ccc(S(=O)(=O)N(Cc2ccccc2)c2ccccc2C(=O)N2CCCCC2)cc1
Cc1ccccc1NC(=O)CCc1c(C)nn(-c2ccc(N3CCOCC3)nn2)c1C
O=C(N[C@H]1C/C=C\C(c2cccc(F)c2)N(Cc2ccccc2)C(=O)C1)OCC1c2ccccc2-c2ccccc21 (some centres undefined)
COc1ccc(CCNc2ncnc3c2[nH]c2cc(OC)c(OC)cc23)cc1OC
CC(=O)N1c2ccc(S(=O)(=O)N3CCC(C(=O)NC4CCCCC4C)CC3)cc2CC1C (centres undefined)
COc1cccc(CNC(=O)CN2C(=O)CSc3ccc(S(=O)(=O)N4CCOCC4)cc32)c1
CCOc1cc(C(=O)NC2CC(C)(C)NC(C)(C)C2)cc(OCC)c1OCC
CSCc1cc(N2CCOCC2)nc(SCc2ccc(Cl)cc2Cl)n1
CCn1nc(C)c(NC(=O)/C=C/c2ccc(OC)c(COc3ccc(Br)cc3)c2)c1C
Cn1c(N)c(Sc2ccccc2[N+](=O)[O-])c(=O)n(C)c1=O
COc1ccc(-n2nc(C(=O)NCC(=O)Nc3cc(OC)c(OC)c(OC)c3)c3ccccc3c2=O)cc1OC
Nc1nnc(COc2ccc(Br)cc2Br)s1
Cc1ccc(S(=O)(=O)NCCNS(=O)(=O)c2ccc(C)cc2)cc1
CC(C)Cc1ccc(C(C)C(=O)Nc2nccs2)cc1 (centres undefined)
